Assay results: PubChem BioAssay (Tox21)
Values joined by “and” are separate entries in the source; they are usually repeats but may differ in a detail not shown here. Equal entries are not always repeated. Records with an inconclusive call do not appear. A call without a number means that no potency is given here. Some compounds were tested as several samples or in several runs, with calls that do not always agree. Active and inactive are the calls of the source. Unless noted, calls follow the shape of the dose curve; as a rule, active = well fitted curve in the direction sought with a large enough effect in the repeat runs; inconclusive = weak or mixed curves; inactive = no such curve, though single readings can be large; an effect the other way counts as inactive or inconclusive.

Experiments:
[1] = qHTS assay to identify small molecule antagonists of the thyroid receptor (TR) signaling pathway (AID 743065); also: series mostly up to about 70 µM; nearly all actives have a fitted effect of over 55% in size
Summary of the method: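 GH3.TRE-Luc rat pituitary cells carrying two TR response elements driving luciferase were plated for 4 h, given compound plus 1 nM T3 (final), and incubated 23.5 h at 37 C. ONE-Glo luminescence measured reporter inhibition; CellTiter-Fluor fluorescence tracked cytotoxicity.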

[2] = test system: thyroid hormone receptor (rat, GH3 cells); experiment: qHTS assay to identify small molecule agonists of the thyroid receptor (TR) signaling pathway (AID 743066; calls by dose curve; also: potency is read from the fitted curve at half-maximal effect)
[3] = qHTS assay to identify small molecule antagonists of the estrogen receptor alpha (ER-alpha) signaling pathway - cell viability counter screen (AID 743074; calls by dose curve;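 also: HEK293 cells carrying ER-alpha-UAS-bla reporter stimulated with 17beta-estradiol; nearly all actives have a fitted effect of over 45% in size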)
[4] = qHTS assay to identify small molecule antagonists of the estrogen receptor alpha (ER-alpha) signaling pathway using the BG1 cell line - cell viability counter screen (AID 743081);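 also: compound given together with 17beta-estradiol as the ER stimulus; series mostly up to about 70 µM; nearly all actives have a fitted effect of over 45% in size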
Aromatase (Homo sapiens) = Aromatase (Homo sapiens) (UniProt P11511); experiment: qHTS assay to identify aromatase inhibitors (AID 743083); also: series mostly up to about 70 µM; nearly all actives have a fitted effect of over 55% in size
[5] = qHTS assay to identify aromatase inhibitors - cell viability counter screen (AID 743084);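 also: cells stimulated with testosterone during compound exposure; nearly all actives have a fitted effect of over 55% in size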; also: potency is read from the fitted curve at half-maximal effect
[6] = target: Aryl hydrocarbon receptor (Homo sapiens) (UniProt P35869); experiment: qHTS assay to identify small molecule that activate the aryl hydrocarbon receptor (AhR) signaling pathway (AID 743085); also: nearly all actives have a fitted effect of over 15% in size; also: potency is read from the fitted curve at half-maximal effect;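 as to activation: HG2L7.5c1 human HepG2 liver cells with stably integrated DRE-driven firefly reporter; series mostly up to about 70 µM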
Summary of the method: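 24 h compound exposure, 37C, HepG2-derived HG2L7.5c1 cells with DRE-responsive luciferase. Readouts: fluorescence viability, then luminescence at room temperature after 30 min.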

[7] = qHTS assay to identify small molecule that activate the aryl hydrocarbon receptor (AhR) signaling pathway - cell viability counter screen (AID 743086);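 also: HepG2 liver cells carrying the AhR DRE luciferase reporter; series mostly up to about 70 µM; nearly all actives have a fitted effect of over 45% in size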
Summary of the method: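 HepG2-AhR-luc (HG2L7.5c1) cells, 4000/well, were preincubated 5 h at 37C, exposed to compound in qHTS format for 24 hr at 37C, then given CellTiter-Fluor for 30 min; viability was read as fluorescence in the reporter wells.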

[8] = qHTS assay to identify small molecule antagonists of the peroxisome proliferator-activated receptor gamma (PPARg) signaling pathway - cell viability counter screen (AID 743194); also: nearly all actives have a fitted effect of over 55% in size
Summary of the method: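 PPARg-UAS-bla HEK293H cells were plated, rested 5 h at 37 C, then treated with compounds plus rosiglitazone (50 nM final) for 17 h at 37 C; viability was then read by CellTiter-Glo luminescence after 30 min at room temperature.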

[9] = qHTS assay for small molecule agonists of the antioxidant response element (ARE) signaling pathway (AID 743202; active = well fitted activation curve with a large enough effect in the signal ratio in the repeat runs, not every such curve was filed as active; the % refers to the signal ratio; also: potency is read from the fitted curve at half-maximal effect)
Summary of the method: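 Compounds delivered in DMSO to ARE-bla HepG2 cells (2,000 cells/well, pre-incubated 5 h) and left 16 h at 37 C. LiveBLAzer B/G FRET substrate then added for 2 h at RT before fluorescence reading.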

[10] = qHTS assay for small molecule agonists of the antioxidant response element (ARE) signaling pathway - cell viability counter screen (AID 743203; calls by dose curve; also: nearly all actives have a fitted effect of over 55% in size)
Summary of the method: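 ARE-bla HepG2 cells were plated, rested 5 h at 37C/5% CO2, then exposed to compounds in DMSO for 16 h. Viability was read as CellTiter-Glo luminescence after 30 min at room temperature, in the same wells as the ARE screen.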

[11] = qHTS assay for small molecule activators of the heat shock response signaling pathway - cell viability counter screen (AID 743209); also: nearly all actives have a fitted effect of over 50% in size
Summary of the method: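 HSE-bla HeLa cells plated overnight, then exposed to Tox21 compounds (23 nL in DMSO) for 5 h at 37 C. After the bla reporter read, CellTiter-Glo was added in the same wells and luminescence read after 30 min at room temperature.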

[12] = qHTS assay for small molecule activators of the heat shock response signaling pathway (AID 743210; active = well fitted activation curve with a large enough effect in the signal ratio in the repeat runs, with a control signal flat, not every such curve was filed as active; the % refers to the signal ratio;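 also: HeLa cells with beta-lactamase reporter driven by heat shock elements; series mostly up to about 63 µM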)
Summary of the method: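 Reporter gene assay: HeLa cells stably bearing an HSE-bla construct, compound treatment 5 h at 37 C, LiveBLAzer substrate 2.5 h at RT, fluorescence intensity.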

[13] = target: Estrogen receptor (Homo sapiens) (UniProt P03372); experiment: qHTS assay to identify small molecule agonists of the estrogen receptor alpha (ER-alpha) signaling pathway (AID 743075; calls by dose curve;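 also: HEK293 GripTite cells with ER-alpha and UAS-driven beta-lactamase reporter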)
[14] = target: Estrogen receptor (Homo sapiens) (UniProt P03372); experiment: qHTS assay to identify small molecule agonists of the estrogen receptor alpha (ER-alpha) signaling pathway using the BG1 cell line (AID 743079); also: nearly all actives have a fitted effect of over 20% in size; also: potency is read from the fitted curve at half-maximal effect
[15] = qHTS assay to identify small molecule antagonists of the estrogen receptor alpha (ER-alpha) signaling pathway using the BG1 cell line (AID 743080; calls by dose curve;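 also: BG1 cells stimulated with 17beta-estradiol alongside compound; series mostly up to about 70 µM; nearly all actives have a fitted effect of over 25% in size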)
Summary of the method: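 Endogenous full-length ER-alpha in BG1-Luc-4E2 cells drives a stably integrated 4×ERE luciferase gene; compounds were tested against 17beta-estradiol over 21.5 h, with luminescence and multiplexed viability fluorescence recorded.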

[16] = target: Peroxisome proliferator-activated receptor gamma (Homo sapiens) (UniProt P37231); experiment: qHTS assay to identify small molecule antagonists of the peroxisome proliferator-activated receptor gamma (PPARg) signaling pathway (AID 743191; calls by dose curve; also: nearly all actives have a fitted effect of over 30% in size; also: potency is read from the fitted curve at half-maximal effect)
Summary of the method: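 GeneBLAzer PPARg UAS-bla HEK293H cells carrying a UAS-driven beta-lactamase reporter were plated at 3000 cells/well, preincubated 5 h at 37C, then given compound for 17 h at 37C; LiveBLAzer B/G FRET substrate was read after 1 h at room temperature.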

[17] = target: Peroxisome proliferator-activated receptor gamma (Homo sapiens) (UniProt P37231); experiment: qHTS assay to identify small molecule agonists of the peroxisome proliferator-activated receptor gamma (PPARg) signaling pathway (AID 743094; active = well fitted activation curve with a large enough effect in the signal ratio in the repeat runs, not every such curve was filed as active; the % refers to the signal ratio)
Summary of the method: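 GeneBLAzer PPARg UAS-bla HEK293H cells were plated, rested 5 h, then exposed to compounds for 17 h at 37C. Beta-lactamase activity was read by LiveBLAzer B/G FRET substrate fluorescence after 1 h at room temperature.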

Chain of Peroxisome proliferator-activated receptor gamma (Homo sapiens) (P37231 whole entry, looked up): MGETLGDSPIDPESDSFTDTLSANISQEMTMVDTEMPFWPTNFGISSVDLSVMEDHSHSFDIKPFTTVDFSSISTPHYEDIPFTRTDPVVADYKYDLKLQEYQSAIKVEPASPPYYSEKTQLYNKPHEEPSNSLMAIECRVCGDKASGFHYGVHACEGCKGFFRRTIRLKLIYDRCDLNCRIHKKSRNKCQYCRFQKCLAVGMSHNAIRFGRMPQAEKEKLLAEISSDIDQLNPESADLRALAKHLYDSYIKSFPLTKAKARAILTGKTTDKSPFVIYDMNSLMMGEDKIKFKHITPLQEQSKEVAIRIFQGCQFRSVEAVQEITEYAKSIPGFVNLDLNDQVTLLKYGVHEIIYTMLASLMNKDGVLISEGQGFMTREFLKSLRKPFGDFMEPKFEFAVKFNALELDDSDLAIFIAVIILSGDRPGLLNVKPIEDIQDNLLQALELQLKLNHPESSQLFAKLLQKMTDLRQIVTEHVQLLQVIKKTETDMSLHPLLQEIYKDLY
Chain of Aryl hydrocarbon receptor (Homo sapiens) (P35869 whole entry, looked up): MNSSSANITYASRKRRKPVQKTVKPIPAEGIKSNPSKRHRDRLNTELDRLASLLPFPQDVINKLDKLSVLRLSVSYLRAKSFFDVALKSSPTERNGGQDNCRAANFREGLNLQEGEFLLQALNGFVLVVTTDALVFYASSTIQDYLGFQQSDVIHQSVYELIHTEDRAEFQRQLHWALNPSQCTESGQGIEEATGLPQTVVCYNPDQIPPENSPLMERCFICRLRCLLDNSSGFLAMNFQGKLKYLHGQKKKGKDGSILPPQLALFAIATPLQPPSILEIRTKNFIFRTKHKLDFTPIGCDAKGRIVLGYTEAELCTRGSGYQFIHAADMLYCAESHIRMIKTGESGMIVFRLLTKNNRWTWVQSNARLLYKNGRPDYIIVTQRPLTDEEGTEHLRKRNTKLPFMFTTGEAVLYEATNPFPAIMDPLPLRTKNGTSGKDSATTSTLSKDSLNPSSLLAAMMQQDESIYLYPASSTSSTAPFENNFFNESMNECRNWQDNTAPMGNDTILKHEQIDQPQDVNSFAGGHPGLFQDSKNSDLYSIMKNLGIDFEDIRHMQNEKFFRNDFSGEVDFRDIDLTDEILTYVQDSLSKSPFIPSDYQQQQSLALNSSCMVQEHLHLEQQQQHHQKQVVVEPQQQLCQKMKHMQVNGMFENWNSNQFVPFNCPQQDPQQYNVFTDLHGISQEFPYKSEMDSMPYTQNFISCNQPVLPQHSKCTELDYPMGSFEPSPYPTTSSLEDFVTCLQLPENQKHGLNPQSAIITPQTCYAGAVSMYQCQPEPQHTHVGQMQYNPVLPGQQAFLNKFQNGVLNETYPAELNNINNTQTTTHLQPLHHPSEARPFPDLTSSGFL
Chain of Aromatase (Homo sapiens) (P11511 whole entry, looked up): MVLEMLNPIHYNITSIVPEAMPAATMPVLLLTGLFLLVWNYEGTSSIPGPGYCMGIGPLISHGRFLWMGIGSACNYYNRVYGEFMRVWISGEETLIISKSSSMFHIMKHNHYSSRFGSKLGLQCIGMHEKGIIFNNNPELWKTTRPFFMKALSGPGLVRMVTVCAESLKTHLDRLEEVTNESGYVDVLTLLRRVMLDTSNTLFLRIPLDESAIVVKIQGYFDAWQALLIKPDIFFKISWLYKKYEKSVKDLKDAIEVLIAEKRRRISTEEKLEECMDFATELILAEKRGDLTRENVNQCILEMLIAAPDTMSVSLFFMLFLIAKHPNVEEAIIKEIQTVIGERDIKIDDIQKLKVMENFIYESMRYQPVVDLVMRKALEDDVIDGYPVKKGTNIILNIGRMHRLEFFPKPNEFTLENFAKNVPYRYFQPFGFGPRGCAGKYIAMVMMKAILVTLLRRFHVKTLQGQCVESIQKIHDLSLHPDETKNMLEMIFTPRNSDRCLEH
Chain of Estrogen receptor (Homo sapiens) (P03372 whole entry, looked up): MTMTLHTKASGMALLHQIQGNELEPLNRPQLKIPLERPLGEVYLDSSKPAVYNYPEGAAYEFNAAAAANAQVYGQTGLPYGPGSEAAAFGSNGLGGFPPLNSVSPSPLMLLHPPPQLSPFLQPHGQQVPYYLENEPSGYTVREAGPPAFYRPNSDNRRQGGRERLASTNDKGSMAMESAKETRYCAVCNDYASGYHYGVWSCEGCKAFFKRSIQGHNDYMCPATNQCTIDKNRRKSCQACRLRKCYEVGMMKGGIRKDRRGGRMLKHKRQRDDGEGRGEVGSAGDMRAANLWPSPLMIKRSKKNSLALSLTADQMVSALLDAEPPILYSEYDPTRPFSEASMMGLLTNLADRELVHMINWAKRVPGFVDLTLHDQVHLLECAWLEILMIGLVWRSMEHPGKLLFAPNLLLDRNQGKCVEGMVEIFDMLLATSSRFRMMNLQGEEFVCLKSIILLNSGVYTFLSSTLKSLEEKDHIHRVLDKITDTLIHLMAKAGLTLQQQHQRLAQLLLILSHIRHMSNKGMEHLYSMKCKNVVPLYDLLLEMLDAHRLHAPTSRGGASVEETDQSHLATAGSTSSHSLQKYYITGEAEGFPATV

Row | SMILES | Potency [1] | Potency [2] | outcome [3] | outcome [4] | Potency (Aromatase (Homo sapiens)) | Potency [5] | Potency [6] | outcome [7] | outcome [8] | Potency [9] | Potency [10] | Potency [11] | Potency [12] | outcome [13] | Potency [14] | outcome [15] | Potency [16] | outcome [17]
1 | Cc1ccccc1N | inactive | inactive | inactive | inactive | inactive | inactive | inactive | inactive | inactive | inactive | inactive | inactive | inactive |  |  |  |  | 
2 | Cc1cccc(C)c1N | inactive | inactive | inactive | inactive | inactive | inactive | inactive | inactive | inactive | inactive | inactive | inactive | inactive | inactive | inactive | inactive | inactive | 
3 | OCCCCO | inactive | inactive | inactive | inactive | inactive | inactive | inactive | inactive | inactive | inactive | inactive | inactive | inactive |  |  |  |  | 
4 | COP(=S)(OC)Oc1ccc(SC)c(C)c1 | inactive | inactive | inactive | inactive | inactive | inactive | 26.6 µM (active) and 30.3 µM (active) and 24.3 µM (active) | inactive | inactive | inactive | inactive | inactive | inactive | inactive | 48 µM (active) | inactive | inactive | 
5 | CC(=O)C1CCOC1=O (stereo not drawn) | inactive | inactive | inactive | inactive | inactive | inactive | inactive | inactive | inactive | inactive | inactive | inactive | inactive |  |  |  | inactive | inactive
6 | NNc1ccccc1 |  | inactive | inactive | inactive | inactive | inactive |  | inactive | inactive | inactive | inactive | inactive | inactive |  |  |  | 13.8 µM (active) and inactive | inactive
7 | Cc1cc(O)ccc1Cl | inactive | inactive and 27.3 µM (active) | inactive | inactive | inactive | inactive | inactive | inactive | inactive | inactive | inactive | inactive | inactive | inactive | inactive and 62.2 µM (active) | inactive | inactive | 
8 | CNC(=O)O/N=C(\SC)C(=O)N(C)C | inactive | inactive | inactive | inactive | inactive | inactive | inactive | inactive | inactive | inactive | inactive | inactive | inactive | inactive | 66.7 µM (active) | inactive | inactive | 
9 | CCOC(=O)CC(SP(=O)(OC)OC)C(=O)OCC (stereo not drawn) | inactive | inactive |  | inactive | inactive | inactive | inactive | inactive | inactive |  | inactive | inactive | inactive |  |  |  | inactive | 
10 | Nc1ccc([As](=O)(O)O)cc1 | inactive | inactive | inactive | inactive | inactive | inactive |  | inactive | inactive | inactive | inactive | inactive | inactive | inactive | inactive | inactive | inactive | 
11 | CNC(=O)O/N=C/C(C)(C)S(C)=O (stereo not drawn) | inactive | inactive | inactive | inactive | inactive | inactive |  | inactive | inactive | inactive | inactive | inactive | inactive | inactive | inactive | inactive | inactive | 
12 | O=C(O)c1cc(Oc2ccc(C(F)(F)F)cc2Cl)ccc1[N+](=O)[O-] | inactive | inactive | inactive | inactive | inactive | inactive | inactive | inactive | inactive | inactive | inactive | inactive | inactive |  |  |  | inactive | inactive
13 | CN(C)NC(=O)CCC(=O)O | inactive | inactive | inactive | inactive | inactive | inactive | inactive | inactive | inactive | inactive | inactive | inactive | inactive |  |  |  | inactive | 
14 | Cc1cc(Cl)ccc1OC(C)C(=O)O (stereo not drawn) | inactive | inactive | inactive | inactive | inactive | inactive | inactive | inactive | inactive | inactive | inactive | inactive | inactive | inactive | inactive | inactive | inactive | 
15 | C=CC(=O)OCC(CC)CCCC (stereo not drawn) | inactive | inactive | inactive | inactive | inactive | inactive | inactive | inactive | inactive | inactive | inactive | inactive | inactive |  |  |  |  | 
16 | CC[N+](=O)[O-] | inactive | inactive | inactive | inactive | inactive | inactive | inactive | inactive | inactive | inactive | inactive | inactive | inactive |  |  |  |  | 
17 | O=P1(NCCCl)OCCCN1CCCl (stereo not drawn) | inactive | inactive | inactive | inactive | inactive | inactive | inactive | inactive | inactive | inactive | inactive | inactive | inactive |  |  |  | inactive | 
18 | Nc1cc(Cl)cc(Cl)c1 | inactive | inactive | inactive | inactive | inactive | inactive | inactive | inactive | inactive | inactive | inactive | inactive | inactive |  |  |  |  | inactive
19 | CC(C)CCCCCCOC(=O)c1ccccc1C(=O)OCCCCCCC(C)C | inactive | inactive | inactive | inactive | inactive | inactive | inactive | inactive | inactive | inactive | inactive | inactive | inactive | inactive | inactive | inactive |  | 
20 | Cl[C@H]1OCCO[C@@H]1Cl | inactive | inactive | inactive | inactive | inactive | inactive | inactive | inactive | inactive | inactive | inactive | inactive | inactive |  |  |  | inactive | inactive
21 | C/C=C/c1ccc2c(c1)OCO2 | inactive | inactive | inactive | inactive | inactive | inactive |  | inactive | inactive | inactive | inactive | inactive | inactive |  |  |  |  | 
22 | Nc1ccc(N)cc1 | inactive | inactive | inactive | inactive | inactive | inactive and 54.7 µM (active) and 43.3 µM (active) |  | inactive | inactive | 8.67 µM (active) and 10.6 µM (active) | inactive | inactive |  |  |  |  | inactive | inactive
23 | N#CN=C(N)N | inactive | inactive | inactive | inactive | inactive | inactive | inactive | inactive | inactive | inactive | inactive | inactive | inactive | inactive | inactive | inactive | inactive | 
24 | O=[N+]([O-])c1cc([As](=O)(O)O)ccc1O | inactive | inactive | inactive | inactive | inactive | inactive | inactive | inactive | inactive | inactive | inactive | inactive | inactive | inactive | inactive | inactive | inactive | 
25 | COc1cc(-c2ccc(N)c(OC)c2)ccc1N |  | inactive | inactive | inactive | inactive | inactive |  | inactive | inactive |  | inactive | inactive | inactive |  |  |  | inactive and 33.1 µM (active) | inactive
